Screening data (PubChem)
Sampled rows, rich in hits. Any-hit rate of the full collection: about 3.2%.
Vaccinia Venus – vaccinia inhibition (Venus reporter); AID 720580; 330,000 tested, 0.46% active; Potency, µM (doses to about 36.5 µM), for inactives: top-dose activity change, negative = inhibition, hits mostly inhibitors; Vaccinia virus Venus reporter expression, fluorescence; calls by dose curve; tested in A549 cells; also: nearly all actives have a fitted effect of over 30% in size
FMDV antiviral – antivirals against foot and mouth disease virus; FMDV antiviral cell-based qHTS; Potency, µM (titrated, usually from 57.9 µM), inactives show top-dose activity change, negative = inhibition, usual class: inhibitors; 410,000 tested, 1.2% active; calls by dose curve; tested in HEK293T cells; also: read-out not given here; nearly all actives have a fitted effect of over 45% in size
MARV entry inh – inhibitors of Marburg virus binding or cell entry | AID 540276 | Marburg virus pseudotyped entry inhibition, cell reporter | Potency, µM (doses to about 37.8 µM), without a hit: at the highest dose activity change, negative = inhibition, hits mostly inhibitors | 300,000 tested, 1.8% active; calls by dose curve; tested in HEK293 cells
Lassa entry inh – Lassa virus entry inhibition; Lassa virus pseudotype entry inhibition, cell reporter; Potency, µM (titrated, usually from 37.9 µM), without a hit: at the top dose activity change, negative = inhibition, hits mostly inhibitors; 300,000 tested, 1.2% active; calls by dose curve; tested in HEK293 cells; also: nearly all actives have a fitted effect of over 50% in size
Vaccinia mCherry – vaccinia inhibition (mCherry reporter). 310,000 tested, 0.63% active. AID 720579. Vaccinia virus mCherry reporter infection, fluorescence. Potency, µM (series often up to 36.5 µM), for the others: at the top dose activity change, negative = inhibition, actives largely listed as inhibitors; calls by dose curve; tested in A549 cells; also: nearly all actives have a fitted effect of over 35% in size
Numbers without * were called inactive; [ ] = remark or other dose. % is scaled to controls: 0 for no effect and ±100 for the full control effect; potency is read from the fitted curve at half-maximal effect.

How did COc1ccccc1-c1cc(C(F)(F)F)nc(S(=O)(=O)CCCC(=O)Nc2cc(C)on2)n1 do in these assays?
Vaccinia Venus: inconclusive; FMDV antiviral: 13µM*; MARV entry inh: inconclusive; Lassa entry inh: -3%; Vaccinia mCherry: -23%

Results for COC(=O)c1ccc2c(=O)n(C3CCCCC3)c(SCC#N)nc2c1 ?
FMDV antiviral: -6%; MARV entry inh: 0.015µM*; Lassa entry inh: inconclusive

How did C=CCOc1ccc(CN(C)c2ccc(S(=O)(=O)N3CCN(C)CC3)cc2[N+](=O)[O-])cc1 do in these assays?
Vaccinia Venus: -27%; FMDV antiviral: inconclusive; MARV entry inh: inconclusive; Lassa entry inh: inconclusive; Vaccinia mCherry: inconclusive

What do the screens show for `CCN1CCN(CCCNC(=O)c2ccc3c(Cl)c4c(nc3c2)CCCC4)CC1`?
Vaccinia Venus: 13µM*; FMDV antiviral: -17%; MARV entry inh: inconclusive; Lassa entry inh: inconclusive; Vaccinia mCherry: inconclusive

Results for Cc1ccsc1/C=C1\CCC(C2CCCC2)C1=O (stereo not given) ?
Vaccinia Venus: -11%; FMDV antiviral: -43%; MARV entry inh: 7.9µM*; Lassa entry inh: inconclusive; Vaccinia mCherry: -12%

Results for Cc1ccc(Cn2nnc3c(=O)[nH]c(C4CCN(C(=O)c5cccs5)CC4)nc32)cc1 ?
FMDV antiviral: -20%; MARV entry inh: inconclusive; Lassa entry inh: 2.9µM*

How did CN(C)C(=O)CCc1ccc2c3c([nH]c2c1)[C@]1(CCC2CCCC2)[C@@H](C(=O)N2CCOCC2)C[C@H](CC(=O)NCc2cccc(C(F)(F)F)c2)C(=O)N1CC3 do in these assays?
Vaccinia Venus: inconclusive; FMDV antiviral: -24%; Vaccinia mCherry: -24%

What do the screens show for `COc1ccccc1N1CCN(C(=O)CCCn2c(=S)[nH]c3ccccc3c2=O)CC1`?
Vaccinia Venus: inconclusive; FMDV antiviral: 25µM*; Vaccinia mCherry: inconclusive

Results for C/C(=N\Nc1nc2ccccc2[nH]1)c1ccc2c(c1)OCCO2 ?
Vaccinia Venus: -13%; FMDV antiviral: -24%; MARV entry inh: inconclusive; Lassa entry inh: inconclusive; Vaccinia mCherry: -22%

Results for Cc1ccc(NC(=O)C2CCN(S(=O)(=O)c3ccc4c(c3)NC(=O)C(C)S4)CC2)c(Cl)c1 (stereo not given) ?
FMDV antiviral: 18µM*

Results for CCN1/C(=C/C=C/C2=[N+](CC)c3ccccc3C2(C)C)C(C)(C)c2ccccc21 ?
FMDV antiviral: 3.5µM*; Vaccinia mCherry: inactive

How did Cc1ccc(-c2nc(Nc3cccc(O)c3)c3ccccc3n2)cc1 do in these assays?
FMDV antiviral: -24%

How did COc1ccc(N2CCN(C(=O)CN(CCc3ccccc3)S(C)(=O)=O)CC2)cc1 do in these assays?
Vaccinia Venus: inconclusive; MARV entry inh: inconclusive; Lassa entry inh: inconclusive; Vaccinia mCherry: 1.8µM*

What do the screens show for `CCc1ccc(Oc2nccc(-c3c(-c4ccc(F)cc4)ncn3C3CCNCC3)n2)cc1`?
Lassa entry inh: 11µM*

Results for CN(C)S(=O)(=O)c1ccc(NC(=O)COc2cccc3c2OC(C)(C)C3)cc1 ?
Vaccinia Venus: -12%; FMDV antiviral: -22%; MARV entry inh: -25%; Lassa entry inh: 8%; Vaccinia mCherry: -4%

What do the screens show for `Cc1ccc(NC(=O)c2ccc(OC(F)(F)F)cc2)cc1S(=O)(=O)N(C)C`?
Vaccinia Venus: inconclusive; FMDV antiviral: 32µM*; MARV entry inh: inconclusive; Lassa entry inh: inconclusive; Vaccinia mCherry: inconclusive

What do the screens show for `CC(C)=CCN1C(=O)[C@@]2(CC(C)=C[C@@H](COCc3ccccc3)O2)c2ccccc21`?
MARV entry inh: 3%[14.2 µM]; Lassa entry inh: inconclusive

What do the screens show for `Cn1ncc2c(N3CCN(c4ccc(Cl)c(Cl)c4)CC3)ncnc21`?
Vaccinia Venus: -16%; FMDV antiviral: 11µM*; MARV entry inh: 18%[46.1 µM]; Lassa entry inh: 3%; Vaccinia mCherry: -27%

How did C=C1C(=O)C23CCC4C(C)(C(=O)OC)CCCC4(C)C2CCC1(O)C3 (stereo not given) do in these assays?
Vaccinia Venus: 11µM*; FMDV antiviral: 3.5µM*; MARV entry inh: inconclusive; Lassa entry inh: inconclusive; Vaccinia mCherry: 7.9µM*

Results for S=C(Nc1ccc(Br)cc1Cl)N1CCCC1 ?
Vaccinia Venus: -14%; FMDV antiviral: 51%; MARV entry inh: -3%; Lassa entry inh: 21%; Vaccinia mCherry: inactive

What do the screens show for `COc1cc(/C=C/C(=O)OCC(=O)N2c3ccccc3NC(=O)C2(C)C)cc(OC)c1OC`?
FMDV antiviral: 28µM*

What do the screens show for `Brc1cccc(-c2nc3cccnc3nc2-c2cccc(Br)c2)c1`?
FMDV antiviral: 0%

Results for CN1CCN(C(=O)CCN2C(=O)/C(=C\c3ccc(Cl)cc3Cl)SC2=S)CC1 ?
Vaccinia Venus: 149%; FMDV antiviral: 35µM*; MARV entry inh: 1%[46.1 µM]; Lassa entry inh: inconclusive; Vaccinia mCherry: 9%

How did CC1(C)CC[C@]2(C(=O)O[C@@H]3O[C@H](CO)[C@@H](O)[C@H](O)[C@H]3O)CC[C@]3(C)C(=CCC4[C@@]5(C)CC[C@H](O[C@@H]6O[C@H](C(=O)O)[C@@H](O[C@H]7OC[C@@H](O)[C@@H](O)[C@@H]7O)[C@H](O)[C@H]6O)C(C)(C)C5CC[C@]43C)[C@@H]2C1 (stereo not given in full) do in these assays?
Vaccinia Venus: -3%; FMDV antiviral: -15%; Vaccinia mCherry: inactive

What do the screens show for `O=C(Nc1ccc(C(F)(F)F)cc1)C1=NN(C2CCS(=O)(=O)C2)C(=O)CC1` (stereo not given)?
FMDV antiviral: -6%

Results for Cc1ccc(-n2nc(C)c(NC(=O)CCl)c2C)cc1C ?
Vaccinia Venus: inconclusive; FMDV antiviral: -19%; MARV entry inh: inconclusive; Lassa entry inh: 11µM*; Vaccinia mCherry: inconclusive

What do the screens show for `Cc1ccc(-c2cc(C(=O)N(C)Cc3cnn(C)c3C)c3cc(Br)ccc3n2)cc1`?
Vaccinia Venus: -12%; FMDV antiviral: -8%; MARV entry inh: 8.9µM*; Lassa entry inh: inconclusive; Vaccinia mCherry: -8%

What do the screens show for `CCN(CC)c1ccc(/C=N/NC(=O)c2cccc(S(=O)(=O)N3CCOCC3)c2)c(O)c1`?
Vaccinia Venus: inconclusive; FMDV antiviral: inconclusive; MARV entry inh: inconclusive; Lassa entry inh: inconclusive; Vaccinia mCherry: 1.8µM*

What do the screens show for `CC(C)n1cnc2c(Nc3cccc(Cl)c3)nc(NCCCO)nc21`?
Vaccinia Venus: 10µM*; FMDV antiviral: 23%; Vaccinia mCherry: inconclusive

How did Cn1c(=O)[nH]c(=O)c2c1nc(CN1CCN(c3cccc(Cl)c3)CC1)n2CCCc1ccccc1 do in these assays?
Vaccinia Venus: -12%; FMDV antiviral: inconclusive; MARV entry inh: -2%; Vaccinia mCherry: 8%

How did COc1ccc2ccccc2c1CN1CCC2(CCC(CNC(=O)c3ccccc3)O2)CC1 (stereo not given) do in these assays?
Vaccinia Venus: -9%; FMDV antiviral: -18%; Vaccinia mCherry: inactive

How did CC[C@H](C)[C@@H]1NC(=O)[C@@H](CC(C)C)NC(=O)[C@H](C(C)C)NC(=O)[C@H]2CSSC[C@H](NC1=O)C(=O)N2 do in these assays?
Vaccinia Venus: 4.5µM*; FMDV antiviral: 6.3µM*; Vaccinia mCherry: 5µM*
